Measured values reported in PubChem BioAssay (NCI).
About 83,000 compounds went through this panel and 20% of them were active in at least one assay; those are over-represented in the sample as a whole.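 Treatment: one concentration, 48 hours, 96-well format. Scoring: percent growth, with anything below 10 considered active.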 Unmarked numbers belong to inactive results. Calls of active or inactive are those of the source.

Experiments:
Experiment in all cases: NCI-60 one-dose screen, 48 h (100 = growth as untreated, 0 = no growth, -100 = all killed)
Settings in all cases: 10 µM unless noted
SK-MEL-2 melanoma = test system: SK-MEL-2 melanoma
EKVX NSCLC = test system: EKVX NSCLC
SN12C renal = test system: SN12C renal
UO-31 renal = test system: UO-31 renal
TK-10 renal = test system: TK-10 renal
ACHN renal = test system: ACHN renal
A498 renal = test system: A498 renal
CCRF-CEM leukemia = test system: CCRF-CEM leukemia
MOLT-4 leukemia = test system: MOLT-4 leukemia
SR leukemia = test system: SR leukemia
RPMI-8226 leukemia = test system: RPMI-8226 leukemia
OVCAR-8 ovarian = test system: OVCAR-8 ovarian
OVCAR-5 ovarian = test system: OVCAR-5 ovarian
OVCAR-4 ovarian = test system: OVCAR-4 ovarian
SK-OV-3 ovarian = test system: SK-OV-3 ovarian
IGROV1 ovarian = test system: IGROV1 ovarian
NCI/ADR-RES ovarian = test system: NCI/ADR-RES ovarian
OVCAR-3 ovarian = test system: OVCAR-3 ovarian
HS 578T breast = test system: HS 578T breast
CAKI-1 renal = test system: CAKI-1 renal

| SMILES | growth (SK-MEL-2 melanoma) | growth (EKVX NSCLC) | growth (SN12C renal) | growth (UO-31 renal) | growth (TK-10 renal) | growth (ACHN renal) | growth (A498 renal) | growth (CCRF-CEM leukemia) | growth (MOLT-4 leukemia) | growth (SR leukemia) | growth (RPMI-8226 leukemia) | growth (OVCAR-8 ovarian) | growth (OVCAR-5 ovarian) | growth (OVCAR-4 ovarian) | growth (SK-OV-3 ovarian) | growth (IGROV1 ovarian) | growth (NCI/ADR-RES ovarian) | growth (OVCAR-3 ovarian) | growth (HS 578T breast) | growth (CAKI-1 renal) |
| --- | --- | --- | --- | --- | --- | --- | --- | --- | --- | --- | --- | --- | --- | --- | --- | --- | --- | --- | --- | --- |
| COc1ccc2[nH]c(=O)c3c4ccccc4cn3c2c1 | 50.5% | 39.1% | 21.5% | 9.09% (active) | 16.9% | 23.2% | 50.3% | -31.2% (active) | 6.08% (active) | -27.2% (active) | -59.6% (active) | 24.4% | 31.4% | 49.1% | 32.8% | 16.8% | 24.8% | – | – | – |
| NNc1cccc(/C=C/c2ccccc2)cc1=O | 83.1% | 47.9% | 71.6% | 24.9% | 70.7% | 37.5% | 83.9% | 14.1% | 37.6% | 31.8% | 29.8% | 57.8% | 82.3% | 45.9% | 76.4% | 33.6% | 59.6% | 54.6% | 78.5% | – |
| Cc1ccc(S(=O)(=O)NC(=O)n2cc(-c3ccncc3)c(-c3ccc(Cl)c(O)c3)n2)cc1 | 90.9% | 110% | 99.9% | 107% | 95.5% | 94.5% | 105% | 93.9% | 85.2% | 83.3% | 99.9% | 99% | 114% | – | – | 112% | 104% | 146% | 107% | – |
| Cn1ncc2c(Sc3ccc(Cl)cc3)ncnc21 | -13.3% (active) | 90.2% | 90.1% | 71% | 82.7% | 95.1% | 86.3% | 95.3% | 95.8% | 53.6% | 48.5% | 101% | 109% | 95.7% | 94.2% | 87.4% | 103% | – | – | – |
| COc1ccc(S(=O)(=O)NCCCNc2nccc(-c3c(-c4cccc([N+](=O)[O-])c4)nc4sccn34)n2)cc1 | 41.4% | 57.2% | 42.8% | 19.7% | 89.1% | 33.8% | 46.2% | 18.7% | 22.5% | 53.5% | 11.5% | 29.8% | 98.7% | 29.2% | 89.6% | 40.1% | 22.9% | 41.2% | 65.9% | – |
| Clc1cc2c(nn1)Nc1ccccc1S2 | -4.79% (active) | 52.3% | 97.1% | 106% | 129% | 99.1% | 89.1% | 93.7% | 96.3% | 77.2% | 78.1% | 96.2% | 100% | 95.3% | 99% | 27.5% | 97.5% | 117% | 102% | – |
| CCCN=C1NC(=O)/C(=C/c2nc(-c3ccc(OC)cc3)n3ccccc23)S1 | 95.2% | 115% | 83.8% | 91.8% | 91.1% | 62.7% | 103% | 84.9% | 76.5% | 62.5% | 74% | 86.7% | 104% | 87.5% | 98.1% | 94% | 83.6% | 61.9% | -8.63% (active) | – |
| Cc1ccc(S(=O)(=O)c2nc(-c3ccccc3)oc2S(C)(=O)=O)cc1 | 67.5% | 74.1% | 0.543% (active) | 2.62% (active) | -72.8% (active) | -99.7% (active) | 85.2% | 0.985% (active) | -16.3% (active) | – | 8.94% (active) | 54.7% | 66% | 80.5% | 76.6% | 65.6% | 85.1% | -86.8% (active) | 91.2% | – |
| O=Nc1c(-c2cccc([N+](=O)[O-])c2)nc2ncccn12 | 85.2% | 108% | 91.5% | -3.03% (active) | 85% | 29.1% | 103% | -27.2% (active) | 7.7% (active) | -27.8% (active) | -30.7% (active) | 81.1% | 93.5% | 86.5% | 101% | 40.5% | 97.5% | 44.9% | 107% | – |
| C/C=C(\C)C(C(=O)NC1CCCCC1)N(C(=O)C1CCc2cc(F)ccc2O1)c1ccc(Cl)cc1 (configuration not stated) | 103% | 94.2% | 106% | 92.6% | 96.2% | 115% | 109% | 101% | 95.4% | 111% | 100% | 98.3% | 103% | – | 98.4% | 103% | 97.2% | 111% | 94.7% | – |
| COc1cccc(CC(C)=C(c2ccc(OCCN(C)C)cc2)c2ccc(OCCN(C)C)cc2)c1 | 14% | 62% | -12.2% (active) | -91.3% (active) | -15.2% (active) | -82.4% (active) | 76.8% | -19.5% (active) | -25.5% (active) | -17% (active) | -31.1% (active) | -2.71% (active) | 21.2% | – | 70.2% | 8.66% (active) | 19% | -17.8% (active) | 42.4% | – |
| S=c1[nH]nc(-c2cc3ccc2CCc2ccc(cc2)CC3)n1-c1ccccc1 | 105% | 93.4% | 91.4% | 92.9% | -61.5% (active) | 100% | 90.2% | 95.8% | 92.7% | 96.6% | 94.5% | 102% | 103% | 83.1% | 111% | 100% | 99.8% | 104% | 116% | – |
| N[C@H]1CN(C(=O)c2cc3cc(Br)c(F)c(F)c3[nH]2)C[C@@H]1O | 102% | 92.8% | 95.7% | 67.2% | 107% | 102% | – | 97.2% | 98.1% | 108% | 98% | – | 94.3% | 110% | – | 84.6% | 100% | 102% | 98.9% | 79.4% |
| NC1=NC(SCc2ccccc2CCl)c2ncn(Cc3ccccc3CCl)c2N1 (configuration not stated) | -4.24% (active) | 77.9% | 37.8% | 61.3% | 56.2% | 31.8% | – | 7.36% (active) | 14.5% | 9.1% (active) | 76.7% | – | 110% | 42.9% | 89.7% | -26.3% (active) | 69% | 2.22% (active) | 33.8% | 32.4% |
| COc1ccc(C2CC(c3ccc(OC)cc3OC)=NN2c2ccc(S(N)(=O)=O)cc2)cc1 (configuration not stated) | 94.6% | 87.5% | 90.8% | 86.8% | 105% | 107% | 102% | 75.5% | 61.8% | 70.2% | 2.07% (active) | 77% | 99.4% | 80.2% | 105% | 82.5% | 89.4% | 119% | 103% | – |
| Clc1ccc2c(NC3CCC(NC4CCCCC4)CC3)ccnc2c1 (configuration not stated) | 55.2% | 68.1% | 74.1% | 56.2% | 48.8% | 58.2% | 62.5% | 70.2% | 56.9% | -3.32% (active) | 39.4% | 52.2% | 84.4% | – | 73.4% | 83.4% | 68% | 85.3% | 67.5% | – |
| O=c1cc/c(=N\Nc2ccccc2)c(=O)/c1=N/Nc1ccccc1 | 126% | 100% | 112% | 97.5% | 170% | 99.7% | 93% | 86.7% | 106% | – | 18.9% | 109% | 107% | 107% | 109% | 60.1% | 95.2% | – | – | – |
